# Source: PubChem (several laboratories)
# 3CLpro inhibitor = SARS-CoV 3CLpro protease inhibition; P0C6X7; recombinant SARS-CoV 3CLpro, quenched FRET peptide cleavage; inhibition, % at 6 µM; 0.14% of 290,000 active; in the data active = inhibition above about 12%
# Sa ugtP lethal = compounds lethal to S. aureus RN4220 ugtP deletion mutant; 0.54% of 330,000 active; growth inhibition, % (concentration not given with the values); AID 1259309; OD600 growth, 16 h; in the data active = growth inhibition above about 68%;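 note: plate controls were untreated wells for no effect and antibiotic for full effect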
# BJeLR viability = BJeLR cell viability loss; inhibition, % (no concentration beside the values); BJeLR (HRASV12) viability, CellTiter-Glo ATP luminescence, 48 h; 0.17% of 300,000 active; in the data active = inhibition above about 50%
# PrPC surface inh = reduces human prion protein on the cell surface; 0.43% of 370,000 active; P04156; AID 720596; cell surface PrPC, TR-FRET read-out; inhibition, % at 13.8 µM; in the data active = inhibition above about 24%; note: 0% = median of the test wells and 100% = reference compound wells
# RN4220 kill = S. aureus RN4220 growth inhibition. inhibition, % (concentration not given with the values). 0.33% of 330,000 active. OD600, 16 h; in the data active = inhibition above about 85%;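 note: plate controls were untreated cells for no effect and reference antibiotic for full effect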
# DUSP3 inh = inhibitors of human VHR1 phosphatase (DUSP3). P51452. recombinant VHR phosphatase, pNPP absorbance. inhibition, % at 13.3 µM. 0.52% of 290,000 active. AID 1654; in the data active = inhibition above about 50%
# Target sequence (P51452 whole entry, looked up): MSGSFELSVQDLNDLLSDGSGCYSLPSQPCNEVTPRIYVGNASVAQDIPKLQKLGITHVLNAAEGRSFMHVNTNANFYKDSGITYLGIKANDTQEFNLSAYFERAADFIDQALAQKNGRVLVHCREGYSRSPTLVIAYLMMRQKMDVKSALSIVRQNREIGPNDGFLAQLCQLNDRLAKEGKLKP
# Starred values were filed as active, the others as inactive; . = not tested or not shown. Compounds with a hit are over-represented: about 1.4% of the library has one in this group of screens.
SMILES,3CLpro inhibitor,Sa ugtP lethal,BJeLR viability,PrPC surface inh,RN4220 kill,DUSP3 inh
CCCCN1CCC2C=CCC(C(=O)NCCc3ccccc3)C2C1=O (centres undefined),.,-5,.,.,-3,.
Cc1cc(C(C)(C)C)cc(C)c1Cn1c2[n+](c3ccc(C(F)(F)F)cc31)CCCCC2,4,100*,6,8,101*,17
O=C(Nc1ccc(Cl)cc1)/C(=C/c1cccc(O)c1)c1nc2ccccc2s1,1,89*,38,16,69,5
COc1ccc2c(c1)OCC1C2N2C(=O)CN(Cc3ccc(F)cc3)C(=O)[C@@]2(C)C1c1ccccc1 (some centres undefined),.,-16,.,.,-6,.
CCCCn1c(=O)c2c(nc3n2CCCN3Cc2ccccc2)n(C)c1=O,0,8,8,3,1,58*
COC(=O)C1C(O)C(C)C(O)C(C)C=CC=C(C)C(=O)Nc2c(C)c(OC(C)=O)c3c(c2O)C(=O)C(C)=C2OCOC(=C23)C(C)=CC(C)(O)C(O)C(C)C1O (centres undefined),.,100*,.,.,99*,.
O=C(Nc1ccccc1)C1=CC(C2CC2)CC(OCCCCO)O1 (centres undefined),.,-1,.,.,5,.
O=[N+]([O-])c1cc(Br)c(O)c(C=NNc2nc3ccccc3s2)c1,.,84*,.,.,67,.
C#CCOCCOCCOCCNc1nc(N2CCN(C(=O)C(CCCCN)n3cc(C(N)CC(C)C)nn3)CC2)nc(N2CCN(C(=O)C(CCC(=O)O)n3cc(C(N)C(C)CC)nn3)CC2)n1 (centres undefined),.,3,.,.,4,.
CC(C)N1CC(C(=O)Nc2cccc([N+](=O)[O-])c2)CC1=O (centres undefined),2,4,3,-7,5,56*
CC(C)C1O/C(=N/C(=O)Nc2ccc(Cl)c(Cl)c2)NC1=O (centres undefined),2,100*,-5,4,100*,2
COc1ccccc1-c1coc2c(CN3CCC(C)CC3)c(O)ccc2c1=O,1,.,-2,-3,.,57*
CCOc1ccc(/C=C/[N+](=O)[O-])c2ccccc12,-2,95*,19,.,96*,20
O=C(NCCN1CCOCC1)Nc1ccc(Cl)cc1,0,-2,2,1,6,-11
COC(=O)C1N2C(=O)C(NC(=O)COc3ccccc3)C2SC1(C)C (centres undefined),.,101*,.,.,101*,.
O=C(Nc1cccc(S(=O)(=O)NC2=NCCC2)c1)c1cc(-c2ccco2)nc2ccccc12,0,8,8,-7,4,52*
CC(C)Oc1cccc(C(=O)NC(=S)Nc2ccc(N3CCN(C)CC3)cc2)c1,6,98*,15,4,6,2
CCCCC(=O)Nc1c(-c2cccc(OC)c2)c(=O)c2ccccc2n1C,-1,12,2,-5,10,58*
O=C(Cc1ccccc1[N+](=O)[O-])Nc1ccc2c(c1)OCO2,11,6,-3,0,4,11
COc1ccc(C(=O)NC(=S)Nc2ccc(S(=O)(=O)Nc3cc(OC)nc(OC)n3)cc2)cc1,8,-6,-5,5,13,17
COc1ccc(C(=O)CC(=O)C(=O)Nc2ccc(C)c(Cl)c2)cc1,3,97*,-2,0,78,22
CCCCn1c(=O)[nH]c(=O)c2c1nc(CN1C(=O)c3ccccc3S1(=O)=O)n2CCC,1,0,13,12,9,24
CCOC(=O)C1CCCCN1C(=O)C(=Cc1ccc(OC)cc1)c1ccc(OC)c(OC)c1 (centres undefined),.,4,.,.,4,.
COc1ccc(CCNc2c3ccccc3nc3ccccc23)cc1OC,2,93*,15,-17,-3,20
COc1ccc(NC(=S)N2CCN(CC=Cc3ccccc3)CC2)cc1,.,-1,.,.,5,.
SMILES,3CLpro inhibitor,Sa ugtP lethal,BJeLR viability,PrPC surface inh,RN4220 kill,DUSP3 inh
CCC(C)C1CN=C(N)N1CC1CCCCC1 (centres undefined),.,1,.,.,5,.
COc1cccc(C2=NOC(C(=O)N3CCc4ccccc4C3)C2)c1 (centres undefined),-2,4,-8,6,2,55*
CC(=O)/C(N=Nc1cc2c(cc1[N+](=O)[O-])OCCO2)=C(\C)O,2,-4,8,6,1,5
CSc1nc2c(c(=O)[nH]c(=O)n2C)n1Cc1ccccc1,-6,6,-5,4,3,1
COc1ccc(S(=O)(=O)Nc2ccc3c(c2)C(=O)N(C(C)CO)CC(C)C(CN(C)C(=O)NC(C)C)O3)cc1 (centres undefined),.,-6,.,.,2,.
Cc1cc2ncn(/N=C/c3ccc([N+](=O)[O-])o3)c2cc1C,10,.,-5,-3,.,52*
Cc1cccc(NC(=S)N=Nc2c(O)[nH]c3ccccc23)c1,-9,95*,-5,12,99*,-8
CCOC1OC(C(=O)NC2CC2)=CC(c2ccccc2)C1CCCO (centres undefined),.,0,.,.,6,.
Cc1ccc2cc(C(c3nnnn3Cc3ccccc3)N3CCc4ccccc43)c(=O)[nH]c2c1C (centres undefined),-4,-10,-2,26*,9,-19
CCOC(=O)Oc1c(OC)cc(C(=O)OC2CC3CN4CCc5c([nH]c6cc(OC)ccc56)C4CC3C(C(=O)OC)C2OC)cc1OC (centres undefined),.,-7,.,.,2,.
CCN1/C(=C/c2cc[n+](CCCS(=O)(=O)[O-])c3ccccc23)Sc2ccccc21,-3,10,0,-20,5,22
COCCNC(=O)c1oc2ccc3c(c2c1C)C(O)CC(C)(C)O3 (centres undefined),-1,6,1,9,3,57*
CCCCN(CCCC)CCCNC(=O)Cn1cc2c(n1)-c1c(oc(C(=O)N3CCCC3)c1C)CC2,-3,13,0,-5,0,29
COc1cccc(C(=O)NC(=S)Nc2ccc(N3CCCC3)cc2)c1,-3,87*,4,-3,3,23
COc1cc(OC)c(-c2c3cc(O)c(=O)cc-3oc3cc(O)c(O)cc23)cc1OC,-2,-26,.,-19,5,7
Nc1nc(Cl)nc(N(c2ccccc2)c2ccccc2)n1,-2,14,2,-2,3,7
COC(=O)C1=C(C)OC(N)=C(C#N)C1c1c(C)nn(-c2ccccc2)c1Cl (centres undefined),0,10,-14,4,10,-2
NC(=O)c1c(Br)n(C2OC(CO)C(O)C2O)c2ncnc(N)c12 (centres undefined),.,.,.,0,.,.
C=C[C@@]1(C)CC(=O)[C@]2(O)[C@@]3(C)[C@@H](O)CCC(C)(C)[C@@H]3[C@H](OC(C)=O)[C@H](O)[C@@]2(C)O1,.,-8,-1,21,6,.
c1ccc(CSc2ncnc3c2cnn3Cc2ccccc2)cc1,0,97*,-11,4,-4,-6
Cc1ccc(OCC(=O)Nc2ccccc2N2CCOCC2)c(C)c1,3,-7,-10,11,10,52*
Cc1nn(-c2cccc(Cl)c2)c2nc(-c3ccco3)cc(C(=O)O)c12,6,.,3,-3,.,-12
COC(=O)C1=C(c2ccc(S(C)(=O)=O)cc2)CC2CCC1N2C(=O)NCCCOC(C)C (centres undefined),.,1,.,.,0,.
COC(=O)C1=C(C(=O)OC)C2N(C)c3ccc(OC)cc3[C@@]23CC(C(=O)OC)N(C(=O)NCCBr)C3=N1 (some centres undefined),.,1,.,.,5,.
COC(=O)c1sc(S(=O)(=O)Nc2c(C)nn(C)c2C)c(C(=O)OC)c1C,.,5,.,3,1,.
